A number with no mark means an inactive call. The rule behind the calls is not given here.
The molecules below were run against Pantothenate synthetase (Mycobacterium tuberculosis (strain ATCC 25618 / H37Rv)) (UniProt P9WIL5) (assay: Coupled enzyme confirmation of inhibitors against recombinant Mtb PanC (AID 375;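 note: 0% = full reaction with vehicle and 100% = no enzyme background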)). Settings: coupled enzyme assay; at 10 µM, active compounds read high.
Chain of Pantothenate synthetase (Mycobacterium tuberculosis (strain ATCC 25618 / H37Rv)) (P9WIL5 whole entry, looked up): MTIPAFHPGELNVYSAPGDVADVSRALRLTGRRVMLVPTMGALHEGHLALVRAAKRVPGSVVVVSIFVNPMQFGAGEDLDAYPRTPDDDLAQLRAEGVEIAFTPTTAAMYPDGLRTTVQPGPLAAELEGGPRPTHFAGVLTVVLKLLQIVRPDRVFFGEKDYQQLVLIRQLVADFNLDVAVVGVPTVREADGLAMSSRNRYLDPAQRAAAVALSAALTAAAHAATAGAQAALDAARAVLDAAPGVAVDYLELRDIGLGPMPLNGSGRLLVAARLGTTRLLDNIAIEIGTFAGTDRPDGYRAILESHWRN
With `Nc1nonc1NC(=O)CSc1nc2ccccc2s1` the inhibition was 0%.
`Cc1cc(C(=O)CSCc2nnc3n(CCC(C)C)c(=O)c4ccccc4n23)c(C)n1C` showed an inhibition of 8%.
In the case of `CC(=O)Nn1c(C)nnc1-n1nc(C)cc1C`, the inhibition is reported as 0%.
`CN(C)S(=O)(=O)c1ccc(S(=O)(=O)Nc2ccc3c(c2)oc2ccccc23)cc1` gave an inhibition of 0%.
`CC1=C(C#N)C(c2ccoc2)C(C(=O)OCc2ccccc2)=C(N)S1` (stereo not given) showed an inhibition of 5%.
For `Cn1c(=O)oc2cc(S(=O)(=O)N3CCN(c4ccccn4)CC3)ccc21`, the inhibition was 0%.
For `CCCN(S(=O)(=O)c1ccc(OCC)cc1)S(=O)(=O)c1cccs1`, the inhibition was 0%.
Work on `CCOC(=O)N1CCC(N2C(=O)c3ccccc3C2Nc2ccccc2C)CC1` (stereo not given) yielded an inhibition of 4%.
`COC(=O)C1=C(C)C(c2cccs2)NC(=O)N1C` (stereo not given) showed an inhibition of 0%.
`Cc1ccc2nc(CSc3nnc(-c4ccco4)n3-c3ccccc3)cc(=O)n2c1` was tested, and the inhibition was 4%.
With `Cc1cc(NC(=O)COc2cccc(C)c2C)no1` the inhibition was 0%.
In the case of `N#C/C(=C\c1ccc(O)c(O)c1)C(=O)NCCCc1ccccc1`, the inhibition is reported as 0%.
For `CC(C)CC(=O)Nc1ccccc1-c1nnn(CC(=O)N2CCOCC2)n1`, the inhibition was 0%.
Molecule `CCOc1ccccc1NC(=O)CN(c1ccc(C)cc1)S(=O)(=O)c1c(C)noc1C` has an inhibition of 9%.
Work on `COc1ccc(OC)c(S(=O)(=O)Nc2ccc(C(N)=O)cc2)c1` yielded an inhibition of 0%.
Work on `CCOc1ccc(Cn2nnc(C(=O)Nc3ccc(OC)cc3OC)c2N)cc1` yielded an inhibition of 0%.
`C[C@]12CC[C@@H]3c4ccc(O)cc4CC[C@H]3[C@@H]1CC[C@@H]2OC(=O)CCC(=O)O` was tested, and the inhibition was 8%.
In the case of `COc1ccc(Nc2nc(-c3sc(N)nc3C)cs2)cc1`, the inhibition is reported as 3%.
Molecule `O=c1c2ccccc2c(C=Nc2ccc(Cl)cn2)c(O)n1-c1cc(Cl)ccc1N1CCOCC1` has an inhibition of 4%.
In the case of `CCN(CC)CCCN1C(=O)C(=O)/C(=C(/O)c2ccc(C)cc2)C1c1ccccn1` (stereo not given), the inhibition is reported as 3%.
With `COc1ccc(-n2ncc3c(N4CCC(C)CC4)ncnc32)cc1` the inhibition was 1%.
In the case of `CC(C)(O)C1=NOC(c2ccccc2)C1` (stereo not given), the inhibition is reported as 0%.
In the case of `CCOc1cc(C2C(C(=O)c3ccccc3)=C(C(=O)OC)Nc3nnnn32)ccc1O` (stereo not given), the inhibition is reported as 0%.
For `COC(=O)c1ccccc1NC(=O)C1CC(=O)N(c2ccccc2)C1` (stereo not given), the inhibition was 4%.
In the case of `CCn1ncc(C2=NOC(C(=O)NCc3ccccc3)C2)c1C` (stereo not given), the inhibition is reported as 6%.
For `CC1(C)CC(=O)C2=C(C1)NC(=O)CC2C(=O)NCc1ccc(F)cc1` (stereo not given), the inhibition was 0%.
Work on `Cc1cccc(Cn2c(SCCN3CCCCC3)nc3c2c(=O)[nH]c(=O)n3C)c1` yielded an inhibition of 0%.
Molecule `Cc1ccc(S(=O)(=O)C(C#N)c2nc3ccccc3nc2N2CCCCC2)cc1` (stereo not given) has an inhibition of 2%.
Work on `COc1ccc(OC)c(NC(=O)CCN2CCC(C)CC2)c1` yielded an inhibition of 0%.
For `CCN(Cc1nc2cc(OC)c(OC)cc2c(=O)[nH]1)C(=O)c1ccc(S(=O)(=O)N(C)C)cc1`, the inhibition was 0%.
With `CCOc1ccc2c(c1)n(CO)c(=S)n2CO` the inhibition was 0%.
With `CCOC(=O)CNC(=O)C(Cc1ccccc1)NS(=O)(=O)c1ccc2c(c1)CCC(=O)N2` (stereo not given) the inhibition was 0%.
In the case of `CCN(CC)CCNC(=O)c1cc(Cl)c(N)cc1OC`, the inhibition is reported as 0%.
Work on `COC(=O)CC1C(=O)NCCN1C(=O)NC1CCCCC1` (stereo not given) yielded an inhibition of 1%.
`Cc1ccc(-c2cn3cccnc3n2)cc1NC(=O)c1ccc(Br)o1` gave an inhibition of 0%.
`COCCNC(=O)C(c1cccc(OC)c1)N(Cc1cccs1)C(=O)Cn1nnc2ccccc21` (stereo not given) gave an inhibition of 0%.
`O=C(O)CCCc1ccccc1` was tested, and the inhibition was 0%.
`Cc1ccc(C)c(S(=O)(=O)C(C#N)c2nc3ccccc3nc2N2CC(C)OC(C)C2)c1` (stereo not given) showed an inhibition of 0%.
Molecule `CCOC(=O)CN1CC23C=CC(O2)C(C(=O)Nc2ccc(OCC)cc2)C3C1=O` (stereo not given) has an inhibition of 3%.
For `CC1CCCCC1NC(=O)Cn1ncc2ccccc21` (stereo not given), the inhibition was 0%.
